Assay results published in PubChem BioAssay (NCATS).
Results filed as inconclusive are left out. Where a call stands in place of a potency, no number is given. Calls of active or inactive are those of the source. Calls come from the whole dose curve.

Columns and labels:
[1] = Cytotoxicity counterscreen for inhibitors of SARS-CoV-2 cell entry (AID 1645845); conditions: outcome: dose series up to 57.1 µM unless noted; note: nearly all actives have a fitted effect of over 50% in size
Summary of the method: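 48 h compound treatment (after 1 h preincubation), HEK293-ACE2 cells, 37 C/5% CO2; ATP luminescence endpoint; normalized to cell wells and media blanks.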

[2] = Primary qHTS to identify inhibitors of SARS-CoV-2 cell entry (AID 1645846); conditions: SARS-CoV-2 pseudovirus cell entry assay, luminescence; activity change, negative = inhibition: at 57.1 µM (top of the series) unless noted; note: nearly all actives have a fitted effect of over 45% in size
Summary of the method: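 HEK293-ACE2 (Expi293F, stable hACE2), 1500 cells/well, o/n 37C; cpd 23 nL pin, 1 h; MLV-PP w/ SARS-CoV-2-S (Wuhan-Hu-1, Δ19 C-term); 48 h 37C; Bright-Glo luminescence; normalized vs S-PP and bald PP.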
Potency is the fitted concentration of half-maximal effect.

## COc1cc2ncnc(Oc3cccc(NC(=O)Nc4cc(C(C)(C)C(F)(F)F)on4)c3)c2cc1OC
[1]
  Potency: inactive
[2]
  activity change, negative = inhibition: -20.7%

## c1ccc(CNCc2ccc(CN3CCCNCCNCCCNCC3)cc2)nc1
[1]
  Potency: inactive
[2]
  activity change, negative = inhibition: -7.13%

## Cc1ccc(NS(=O)(=O)c2ccc3c(c2)C2C=CCC2C(c2ccc(C(=O)O)cc2)N3)cc1C (stereo not given)
[1]
  Potency: inactive
[2]
  activity change, negative = inhibition: -18.7%

## COC[C@@H](c1ccc(C(F)(F)F)cc1)N1CCN(C2(C)CCN(C(=O)c3c(C)ncnc3C)CC2)C[C@@H]1C
[1]
  Potency: inactive
[2]
  activity change, negative = inhibition: -12.7%

## C[C@@H]1CC(=O)Nc2cccc(-c3cnn(C(C)(C)C)c3)c2N1
[1]
  Potency: inactive
[2]
  activity change, negative = inhibition: -17.2%

## C[C@H](CCC(=O)O)[C@H]1CC[C@H]2[C@@H]3[C@H](O)C[C@@H]4C[C@H](O)CC[C@]4(C)[C@H]3CC[C@]12C
[1]
  Potency: inactive
[2]
  activity change, negative = inhibition: -12.9%

## NC[C@H]1O[C@H](O[C@H]2[C@H](O)[C@@H](O[C@H]3O[C@H](CO)[C@@H](O)[C@H](N)[C@H]3O)[C@H](N)C[C@@H]2N)[C@H](N)C[C@@H]1O
[1]
  Potency: inactive
[2]
  activity change, negative = inhibition: -8.09%

## Cc1cc(C)cc(NC(=O)Cc2ccc(OC(C)(C)C(=O)O)cc2)c1
[1]
  Potency: inactive
[2]
  Potency: inactive

## COc1ccccc1C(=O)Nc1cc2c(cc1N1CCCC1)n(C)c(=O)n2C
[1]
  Potency: inactive
[2]
  activity change, negative = inhibition: -27%

## CCCCC[C@H](O)/C=C/[C@H]1[C@H](O)CC(=O)[C@@H]1CCCCCCC(=O)O
[1]
  Potency: inactive
[2]
  activity change, negative = inhibition: -2.28%

## N#C[C@@H]1C[C@@H]2C[C@@H]2N1C(=O)[C@@H](N)C12CC3CC(CC(O)(C3)C1)C2
[1]
  Potency: inactive
[2]
  activity change, negative = inhibition: -14.2%

## CC1Cc2ccccc2N1C(=O)Cc1nc(N2CCOCC2)cc(=O)[nH]1 (stereo not given)
[1]
  Potency: inactive
[2]
  activity change, negative = inhibition: -26.2%

## Cc1nc2cccc(N)c2c(=O)n1C1CCC(=O)NC1=O (stereo not given)
[1]
  Potency: inactive
[2]
  activity change, negative = inhibition: -12.7%

## O=C1S/C(=C\c2ccc(OCc3cccc(B(O)O)c3)cc2)C(=O)N1Cc1ccc(F)cc1
[1]
  Potency: inactive
[2]
  activity change, negative = inhibition: -28.4%

## Nc1nccc(-c2c(-c3ccc(F)cc3)ncn2C2CCCCC2)n1
[1]
  Potency: inactive
[2]
  Potency: inactive

## Cc1cc(OCc2nnc(SC3CCCC3)n2-c2cccnc2)ccc1-c1ccc(S(C)(=O)=O)cc1
[1]
  Potency: inactive
[2]
  activity change, negative = inhibition: -22.4%

## CC(C)(C)C(=O)N1N=CC[C@H]1c1ccccc1
[1]
  Potency: inactive
[2]
  activity change, negative = inhibition: -3.46%

## Cc1cc(O[C@@H](CCC(F)(F)F)c2ccc(C(=O)NCCC(=O)O)cc2)cc(C)c1-c1ccc(C(C)(C)C)cc1
[1]
  Potency: inactive
[2]
  activity change, negative = inhibition: -0.0119%

## O=C1OC2(CCC(C(=O)Nc3ccn(-c4ccccc4F)n3)CC2)c2cnccc21 (stereo not given)
[1]
  Potency: inactive
[2]
  Potency: inactive

## CN1C(=O)[C@@H](NC(=O)c2n[nH]c(Cc3ccccc3)n2)COc2ccccc21
[1]
  Potency: inactive
[2]
  Potency: inactive

## N#Cc1ccnc(N2C(=O)CC[C@H]2C(=O)N(c2cncc(F)c2)C(C(=O)NC2CC(F)(F)C2)c2ccccc2Cl)c1 (stereo not given in full)
[1]
  Potency: inactive
[2]
  activity change, negative = inhibition: -25.5%

## CCCCCCCCCCCCC[N+](C)(C)Cc1ccccc1
[1]
  Potency: 20 µM (active)
[2]
  Potency: 20 µM (active)

## CN[C@@H]1[C@@H](O)[C@@H](O[C@@H]2[C@@H](O)[C@H](O[C@H]3O[C@H](CN)[C@@H](O)[C@H](O)[C@H]3O)[C@@H](N)C[C@H]2NC(=O)C(O)CN)OC[C@]1(C)O (stereo not given in full)
[1]
  Potency: inactive
[2]
  Potency: inactive

## CN1C(N)=N[C@](C)(c2cc(NC(=O)c3ccc(F)cn3)ccc2F)CS1(=O)=O
[1]
  Potency: inactive
[2]
  activity change, negative = inhibition: -0.893%

## COc1ccc(C(=O)N2CCN(C(=O)/C=C/c3ccc(Br)cc3)CC2)cc1
[1]
  Potency: inactive
[2]
  activity change, negative = inhibition: -2.12%

## Cn1cc(-c2nc(N[C@@H]3CCCC[C@@H]3N)c(F)c3c2C(=O)NC3)cn1
[1]
  outcome: inactive [at 5.25 µM]
[2]
  activity change, negative = inhibition: 4.2% [at 5.25 µM]

## N#Cc1ccc(Cn2cncc2CN2CCN(c3cccc(Cl)c3)C(=O)C2)cc1
[1]
  Potency: inactive
[2]
  Potency: inactive

## Cc1c[nH]c(/C=C2\C(=O)Nc3ccccc32)c1CCC(=O)O
[1]
  Potency: inactive
[2]
  activity change, negative = inhibition: -20.8%

## Cc1ccccc1-n1nc(-c2c(-c3ccc(F)cc3)nn3c2NC[C@@H](CO)C3)ccc1=O
[1]
  Potency: inactive
[2]
  activity change, negative = inhibition: -24.3%

## CCC(=O)N1CCOc2c(cc(-c3cc(OC)cc(OC)c3)cc2C(=O)N[C@H]2CCCN(C)C2)C1
[1]
  Potency: inactive
[2]
  activity change, negative = inhibition: -26.1%

## Cc1c(F)cccc1NC(=O)Nc1ccc(Cl)c(S(=O)(=O)[C@H]2CCCNC2)c1O
[1]
  Potency: inactive
[2]
  Potency: inactive

## CCOC(=O)c1ccnc(CNCC(=O)N(CC)CCN(C)C)c1
[1]
  Potency: inactive
[2]
  activity change, negative = inhibition: -19.4%

## COc1cccc(OCCCN)c1-c1cc(Nc2cnc(C#N)cn2)n[nH]1
[1]
  Potency: inactive
[2]
  activity change, negative = inhibition: -33%

## CCNC(=O)Nc1ncc(-c2cc(-c3c(C)cc(OC)cc3C)nc(-c3cnccn3)n2)s1
[1]
  Potency: inactive
[2]
  activity change, negative = inhibition: -1.07%

## Cc1ccc(-c2nc(N)nc3c2nnn3Cc2cccc(CO[C@H]3CCOC3)n2)o1
[1]
  Potency: inactive
[2]
  activity change, negative = inhibition: -15.2%

## O=C(Nc1ccc(-c2ccnc(Nc3ccc(N4CCOCC4)cc3)n2)cc1)C1CCCN1 (stereo not given)
[1]
  Potency: inactive
[2]
  activity change, negative = inhibition: -3.33%

## Nc1nc(F)nc2c1ncn2C1OC(COP(=O)(O)O)C(O)C1O (stereo not given)
[1]
  Potency: inactive
[2]
  activity change, negative = inhibition: -9.43%

## CC#Cc1cncc(-c2ccc3c(c2)[C@@]2(N=C(C)C(N)=N2)C2(CCC(OC)CC2)C3)c1 (stereo not given in full)
[1]
  Potency: inactive
[2]
  Potency: inactive

## CC(=O)O/N=C1/C(c2c(O)[nH]c3cc(Br)ccc23)=Nc2ccccc21
[1]
  Potency: inactive
[2]
  Potency: inactive

## N#Cc1ccc(N(Cc2ccc(Br)cc2)n2cnnc2)cc1
[1]
  Potency: inactive
[2]
  activity change, negative = inhibition: -18.8%

## O=C(/C=C/c1ccc2ccc(C(F)(F)F)cc2n1)c1ccncc1
[1]
  Potency: inactive
[2]
  activity change, negative = inhibition: -5.32%

## C#Cc1cccc(Nc2ncnc3cc4c(cc23)OCCOCCOCCO4)c1
[1]
  Potency: inactive
[2]
  activity change, negative = inhibition: -13.8%

## CCC(=O)O[C@]1(C(=O)CO)CC[C@H]2[C@@H]3CCC4=CC(=O)CC[C@]4(C)[C@H]3CC[C@@]21C
[1]
  Potency: inactive
[2]
  Potency: inactive

## CN1CCN(C(=O)[C@H]2[C@@H](C(=O)O)[C@H]3CC[C@@H]2O3)CC1
[1]
  activity change, negative = cytotoxicity: 2.39% [at 11.3 µM] (inactive)
[2]
  activity change, negative = inhibition: -6.02% [at 11.3 µM]

## O=C(/C=C\n1cnc(-c2cc(C(F)(F)F)cc(C(F)(F)F)c2)n1)NNc1cnccn1
[1]
  Potency: inactive
[2]
  Potency: 2.82 µM (active)

## CCO[C@@H]1OC(=O)C[C@@H]1NC(=O)[C@@H]1CCCN1C(=O)[C@@H](NC(=O)c1ccc(N)c(Cl)c1)C(C)(C)C
[1]
  Potency: inactive
[2]
  activity change, negative = inhibition: -14.2%

## COc1cc(-c2cn(C)c(=O)c3cnccc23)cc(OC)c1CN(C)C
[1]
  Potency: inactive
[2]
  Potency: inactive

## COc1cc2c(NC3CCN(C)CC3)nc(N3CCCN(C)CC3)nc2cc1OCCCN(C)C
[1]
  Potency: inactive
[2]
  activity change, negative = inhibition: -3.44%

## CC1CCC(n2c3cnccc3c3cnc(Nc4ccc5c(n4)CCN(C(=O)CO)C5)nc32)CC1 (stereo not given)
[1]
  activity change, negative = cytotoxicity: 4.82% [at 11.3 µM] (inactive)
[2]
  outcome: inactive [at 11.3 µM]

## NS(=O)(=O)Oc1ccc2c3c(c(=O)oc2c1)CCCCC3
[1]
  Potency: inactive
[2]
  Potency: inactive

## CN[C@@H](C)C(=O)N[C@H](C(=O)N1CCC[C@H]1C(=O)Nc1sc(-c2ncco2)nc1-c1ccccc1)C1CCCCC1
[1]
  Potency: inactive
[2]
  Potency: inactive

## COc1ccc(-c2oc3c(CC=C(C)C)c(OC4O[C@H](CO)[C@@H](O)[C@H](O)[C@H]4O)cc(O)c3c(=O)c2OC2O[C@@H](C)[C@H](O)[C@@H](O)[C@H]2O)cc1 (stereo not given in full)
[1]
  Potency: inactive
[2]
  activity change, negative = inhibition: -18.5%

## Cc1c[nH]c2nc(Nc3ccc(N4CCN(C)CC4)c(F)c3)nc(-c3cccc(CC#N)c3)c12
[1]
  Potency: 8.91 µM (active)
[2]
  Potency: 2.51 µM (active)

## Cc1cc(C)c2c(c1)[C@@H](N(Cc1cc(C(F)(F)F)cc(C(F)(F)F)c1)c1nnn(C)n1)CCCN2CC1CCC(C(=O)O)CC1 (stereo not given in full)
[1]
  Potency: inactive
[2]
  activity change, negative = inhibition: -28%

## CC1(C)OC2=C(C(=O)c3ccccc3C2=O)[C@H](NCc2ccccc2)[C@@H]1O
[1]
  Potency: 10 µM (active)
[2]
  Potency: 3.16 µM (active)

## O=C1CC[C@H](N2Cc3c(OCc4ccc(CN5CCOCC5)cc4)cccc3C2=O)C(=O)N1
[1]
  Potency: inactive
[2]
  activity change, negative = inhibition: -23.3%

## Cc1nn(C)c(COc2ccc(N3CCN(S(=O)(=O)N(C)C)CC3)cc2)c1-c1cccc2c(CCCOc3cccc4ccccc34)c(C(=O)O)n(CCN3CCOCC3)c12
[1]
  Potency: inactive
[2]
  activity change, negative = inhibition: -18.4%

## N#CCC1(n2cc(-c3ncnc4[nH]ccc34)cn2)CN(C2CCN(C(=O)c3ccnc(C(F)(F)F)c3F)CC2)C1
[1]
  Potency: inactive
[2]
  Potency: inactive

## CC1(C)O[C@@H]2C[C@H]3[C@@H]4CCC5=CC(=O)C=C[C@]5(C)[C@H]4[C@@H](O)C[C@]3(C)[C@]2(C(=O)CO)O1
[1]
  Potency: inactive
[2]
  activity change, negative = inhibition: 4.23%

## O=c1c(-c2ccc(O)cc2)coc2cc(O[C@@H]3O[C@H](CO)[C@@H](O)[C@H](O)[C@H]3O)ccc12
[1]
  Potency: inactive
[2]
  Potency: inactive
